Results filed as inconclusive are left out. Activity calls are given as the source filed them. Unless noted, the call rests on the fitted dose curve; in most records, active means well fitted curve in the direction sought with a large enough effect; inconclusive means small, poorly fitted or top-dose-only effect, or another doubt; inactive means no such curve, though single readings can be large; an effect the other way counts as inactive or inconclusive.

Test [1] deals with Thioredoxin reductase 1, cytoplasmic (Rattus norvegicus) (UniProt O89049). As to the kind of experiment: qHTS Assay for Substrates of Mammalian Selenoprotein Thioredoxin Reductase 1 (TrxR1) (AID 488772).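 Further: NADPH fluorescence in the first read after selenite addition and not the 8 min delta; series mostly up to about 57 µM; 0% is about no effect; a drop in NADPH fluorescence below the no-compound background marks a TrxR1 substrate.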 In outline: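 Quantitative HTS in Tris-HCl buffer at pH 7.5 with EDTA and Tween-20, using rat TrxR1, 400 uM NADPH and 400 uM selenite (final). A fall in initial NADPH fluorescence relative to background marked substrate behaviour.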
On the technique in general: Quantitative high-throughput screening tests each substance at several concentrations.

Test [2] has as its target Flap endonuclease 1 (Homo sapiens) (UniProt P39748). As to the kind of experiment: qHTS Validation Assay for the Inhibitors of Human Flap endonuclease 1 (FEN1) (AID 488816). Further: on the % scale 0 is the no-effect control and ±100 the full control effect. The procedure, abridged: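 Human FEN1 (10 nM) preincubated 15 min at room temperature with compounds, then flap DNA substrate added at 50 nM final. Fluorescence read at 0 and 15 min; concentration-response fitted with four-parameter Hill equation.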

For test [3], the target named is M-phase phosphoprotein 8 (Homo sapiens) (UniProt Q99549). As to the kind of experiment: qHTS Validation Assay for Inhibitors for MPP8 Chromodomain Interactions with Methylated Histone Tails (AID 488949).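 Further: 50 nM MPP8 with 50 nM peptide preformed then compounds added for 30 min; AlphaScreen signal from MPP8 chromodomain bound to biotinylated H3K9me3 peptide; top concentration of the series differs between compounds; on the % scale 0 is the no-effect control and ±100 the full control effect; nearly all actives have a fitted effect of over 55% in size.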 The procedure, abridged:
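50 nM MPP8 + 50 nM b-H3K9me3 peptide, PBS pH 7.4/0.01% Tween-20, 30 min RT; + cpd 30 min RT; + AlphaScreen donor/Ni-chelate acceptor beads 10 ug/mL final, 30 min dark; luminescence read.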

In test [4] the target is Chromobox protein homolog 1 (Homo sapiens) (UniProt P83916). As to the kind of experiment: qHTS Validation Assay for Inhibitors of HP1-beta Chromodomain Interactions with Methylated Histone Tails (AID 488953).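 Further: loss of AlphaScreen luminescence from HP1-beta binding biotinylated H3K9me3 peptide; series mostly up to about 110 µM; on the % scale 0 is the no-effect control and ±100 the full control effect; nearly all actives have a fitted effect of over 50% in size.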 The procedure, abridged:
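Measured as loss of AlphaScreen luminescence from streptavidin donor and nickel acceptor beads (10 ug/mL final) bridging HP1-beta and biotin-H3(1-18)K9me3, each 50 nM. Compounds met the preassembled complex for 30 min at RT.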

Test [5] addresses Methanococcus maripaludis chaperonin (MmCpn) (UniProt Q6LX38). As to the kind of experiment: High-Throughput Screening for Modulators of Cytosolic Chaperonin Activity: MmCpn Primary Screen (AID 488978).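 Further: 50 nM MmCpn enzyme hydrolysing 30 µM ATP at 37 °C; 0% is about no effect.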 In outline: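 Steps: chaperonin 50 nM final; add compound, 5 min RT; start with ATP, 30 uM final; hold 10 min at 37C; add ADP Transcreener HTRF reagent, 5 min; read ex 320, em 590 and 665 nm.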

Test [6] has as its target Transient receptor potential cation channel subfamily V member 1 (Homo sapiens) (UniProt Q8NER1). Briefly: HTS Assay for Compounds that Act as Enhancers of the Vanilloid Receptor 1 (AID 488979). Further: 0% is about no effect. The procedure, abridged: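 TRPV1 cells loaded with Fluo-8 calcium dye; compound added and Ca2+ signal (ex 480/em 520 nm) followed 3 min, then capsaicin at EC20 added and read 2 more min to detect enhancement.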

For test [7], the target named is Thyrotropin receptor (Homo sapiens) (UniProt P16473). Briefly: qHTS Assay for Antagonists of the Thyroid Stimulating Hormone Receptor (AID 488980). Further: series mostly up to about 58 µM; 0% is about no effect. In outline: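 Readout is cAMP by HTRF competition between cellular cAMP and cAMP-d2 for a cryptate-labelled antibody. Antagonism was assessed in TSHR-transfected HEK293 cells stimulated with 4 nM TSH (EC80, final) in the presence of RO 20-1724.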

In test [8] the target is D(1A) dopamine receptor (Homo sapiens) (UniProt P21728). As to the kind of experiment: HTS Assay for Allosteric Agonists of the Human D1 Dopamine Receptor: Primary Screen for Agonists (AID 488981). Further: 0% is about no effect. In outline: (§1)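 Tetracycline-induced HEK293 Trex D1 cells with forced coupling to calcium, loaded with no-wash calcium dye; kinetic fluorescence read 180 s after compound addition for agonism, then a further 180 s after an EC20 dopamine challenge for potentiation.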

For test [9] the target is unchanged. As to the kind of experiment: HTS Assay for Allosteric Agonists of the Human D1 Dopamine Receptor: Primary Screen for Potentiators (AID 488982). Further: 0% is about no effect. In outline:
as §1

The target is the same in test [10]. Briefly: HTS Assay for Allosteric Agonists of the Human D1 Dopamine Receptor: Primary Screen for Antagonists (AID 488983).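 Further: calcium flux response to an EC80 dopamine challenge measured with no-wash dye; nearly all actives have a fitted effect of over 65% in size.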 Further: potency means the concentration at half of the fitted maximal effect. The procedure, abridged: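 Screening of inducible HEK293 T-REx D1 cells: compound first, EC80 dopamine 180 s later, each phase read kinetically for calcium over 180 s.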
A short description of test [11]: Validation screen for small molecules that induce genotoxicity in human embryonic kidney (HEK293T) cells expressing luciferase-tagged ELG1 (AID 493106). Further: potency means the concentration at half of the fitted maximal effect. The procedure, abridged: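 Reporter-gene quantitative HTS in HEK293T cells carrying luciferase-tagged ELG1, whose level climbs under genotoxic stress. Compound exposure lasts 16 hr at 37 °C before luciferase detection.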

Test [12] is described as follows: Nrf2 qHTS screen for inhibitors: Validation (AID 493153; active means well fitted inhibition curve with a large enough effect in the main read-out, with a control signal flat, not every such curve was filed as active). As to conditions: viability change: measured here: cytotoxicity max response. The procedure, abridged: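 Dose-response validation uses reporter A549 cells with firefly luciferase under an antioxidant response element. Compounds stay on cells 18-24 h at 37°C, and luminescence indicates Nrf2-driven transcription.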

Test [13] is described as follows: qHTS for Inhibitors of Cell Surface uPA Generation: Validation Assay (AID 493164).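 Further: RAW 264.7 macrophage cells exposed to compound for 18 h; 0% is about no effect.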 The procedure, abridged: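 RAW 264.7, 4000 cells/well, o/n plating; cpd 7-pt 1:5 dilution 2.45 nM–38.3 uM final; 18 h, 37 C/5% CO2; ATP-Lite, 5 s luminescence exposure.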
In test [14] the target is Galactokinase (Homo sapiens) (UniProt P51570). Briefly: qHTS Validation Assay for Inhibitors of Human Galactokinase (GALK) (AID 493189). Further: 0% is about no effect. In outline: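 5 nM GALK / 100 uM galactose / 35 uM ATP, 20 mM HEPES pH8.0, 5 mM MgCl2, 60 mM NaCl, 1 mM DTT, 0.01% BSA (final). RT 1 h; Kinase-Glo Plus luminescence.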
Test [15] can be described thus: Validation screen for small molecules that induce DNA re-replication in SW480 colon adenocarcinoma cells (AID 504364). Further: 0% is about no effect. The procedure, abridged:
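Cells are treated 48 hr with test compound, stained 40 min with Hoechst at 37 C, and scanned for nuclear fluorescence; compounds inducing re-replication increase nuclei with elevated intensity.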

The target of test [16] is Peptidyl-prolyl cis-trans isomerase NIMA-interacting 1 (Homo sapiens) (UniProt Q13526). Briefly: qHTS Validation Assay to Find Inhibitors of Pin1 (AID 504536; active means well fitted inhibition curve with a large enough effect in the polarisation, with a control signal flat, not every such curve was filed as active; the % refers to the polarisation;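 further: 0% = full Pin1 enzyme wells and -100% = no-enzyme wells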). The procedure, abridged: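 Fluorescence polarization competition: compounds (titration) displace HiFluor-488-labeled Pin1-1b peptide from Pin1 (0.3 uM final) in pH 7.5 HEPES buffer with DTT, 10 min at room temperature; %Activity normalized to no-enzyme wells, curves fitted.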

Test [17] concerns the target Phosphoglycerate kinase, glycosomal (Trypanosoma brucei brucei) (UniProt P07378). Briefly: qHTS Validation Assay to Find Inhibitors of Phosphoglycerate Kinase (AID 504547).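 Further: control wells lack PGK and mark full inhibition.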 The procedure, abridged: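 PGK activity was coupled to GAPDH (100nM final), which generates the unstable substrate 1,3-bisphosphoglycerate in-well. Reactions ran 60 minutes at room temperature in 100mM TEA pH 7.6, 5mM MgCl2, 0.01% Tween-20, then Kinase-Glo Plus luminescence was read.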

Test [18] has as its target phosphoglycerate mutase (Leishmania major) (UniProt Q4Q090). Briefly: qHTS Validation Assay to Find Inhibitors of Phosphoglycerate Mutase (AID 504548). Further: series mostly up to about 58 µM; on the % scale 0 is the no-effect control and ±100 the full control effect. In outline: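 Lm PGAM at 1.25 nM final with substrate in 100 mM TEA pH 7.6, 5 mM MgCl2, 0.01% Tween-20; 45 min at room temperature. Kinase-GloPlus added, 10 min, end-point luminescence read.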
Test [19] is described as follows: Quantitative high throughput screen for delayed death inhibitors of the malarial parasite plastid, 48 hour incubation (AID 488752). Further: on the % scale 0 is the no-effect control and ±100 the full control effect; nearly all actives have a fitted effect of over 65% in size. In outline:
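One parasite generation (48 h, 37 C, 5% CO2) of luciferase-reporter P. falciparum in erythrocytes is run with test compound; decreased luminescence indicates inhibited growth.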

Test [20] concerns the target ATPase family AAA domain-containing protein 5 (Homo sapiens) (UniProt Q96QE3). As to the kind of experiment: Validation screen for small molecules that inhibit ELG1-dependent DNA repair in human embryonic kidney (HEK293T) cells expressing luciferase-tagged ELG1 (AID 493107).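 Further: cells co-treated with the DNA-damaging agent 5-fluorouridine alongside compound; series mostly up to about 46 µM; on the % scale 0 is the no-effect control and ±100 the full control effect; inhibitors lower the ELG1-luciferase luminescence signal; nearly all actives have a fitted effect of over 70% in size.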 The procedure, abridged: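 Quantitative HTS in HEK293T cells carrying luciferase-tagged ELG1, stimulated with 5-fluorouridine alongside compound for 16 hr. Loss of luciferase signal marks inhibition of ELG1 response.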

Sequence of phosphoglycerate mutase (Leishmania major) (Q4Q090 1-553): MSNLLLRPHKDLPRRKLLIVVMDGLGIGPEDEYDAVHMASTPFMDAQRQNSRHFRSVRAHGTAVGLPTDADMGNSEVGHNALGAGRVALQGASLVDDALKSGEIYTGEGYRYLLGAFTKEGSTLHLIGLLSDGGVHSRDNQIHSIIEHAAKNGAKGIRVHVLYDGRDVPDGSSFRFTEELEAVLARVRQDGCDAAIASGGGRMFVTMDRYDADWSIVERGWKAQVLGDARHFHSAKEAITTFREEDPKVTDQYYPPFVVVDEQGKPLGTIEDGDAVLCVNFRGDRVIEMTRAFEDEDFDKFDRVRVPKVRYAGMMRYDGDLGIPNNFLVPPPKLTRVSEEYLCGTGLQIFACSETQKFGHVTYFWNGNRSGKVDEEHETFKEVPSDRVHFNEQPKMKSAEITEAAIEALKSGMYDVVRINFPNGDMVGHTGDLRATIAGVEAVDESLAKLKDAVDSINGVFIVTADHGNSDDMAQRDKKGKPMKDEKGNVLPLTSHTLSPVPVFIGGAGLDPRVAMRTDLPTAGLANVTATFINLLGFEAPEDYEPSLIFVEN
Sequence of Phosphoglycerate kinase, glycosomal (Trypanosoma brucei brucei) (P07378 whole entry, looked up): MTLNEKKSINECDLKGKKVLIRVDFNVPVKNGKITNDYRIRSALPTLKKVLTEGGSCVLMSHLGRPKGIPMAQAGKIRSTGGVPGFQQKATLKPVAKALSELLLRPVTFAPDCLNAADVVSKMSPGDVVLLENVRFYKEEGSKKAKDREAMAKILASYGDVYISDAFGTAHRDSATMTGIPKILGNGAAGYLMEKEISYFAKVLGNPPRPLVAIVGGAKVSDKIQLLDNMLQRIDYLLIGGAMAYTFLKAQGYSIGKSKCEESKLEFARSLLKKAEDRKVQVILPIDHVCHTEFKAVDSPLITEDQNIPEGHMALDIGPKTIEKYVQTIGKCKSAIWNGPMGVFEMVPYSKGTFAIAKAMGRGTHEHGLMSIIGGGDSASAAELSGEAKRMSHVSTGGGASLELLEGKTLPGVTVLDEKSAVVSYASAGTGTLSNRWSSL
Sequence of Chromobox protein homolog 1 (Homo sapiens) (P83916 whole entry, looked up): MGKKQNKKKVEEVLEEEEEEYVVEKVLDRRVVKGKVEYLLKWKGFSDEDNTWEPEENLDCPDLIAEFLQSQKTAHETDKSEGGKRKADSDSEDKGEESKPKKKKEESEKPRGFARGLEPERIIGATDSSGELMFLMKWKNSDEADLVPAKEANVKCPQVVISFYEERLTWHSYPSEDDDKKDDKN
Sequence of Galactokinase (Homo sapiens) (P51570 whole entry, looked up): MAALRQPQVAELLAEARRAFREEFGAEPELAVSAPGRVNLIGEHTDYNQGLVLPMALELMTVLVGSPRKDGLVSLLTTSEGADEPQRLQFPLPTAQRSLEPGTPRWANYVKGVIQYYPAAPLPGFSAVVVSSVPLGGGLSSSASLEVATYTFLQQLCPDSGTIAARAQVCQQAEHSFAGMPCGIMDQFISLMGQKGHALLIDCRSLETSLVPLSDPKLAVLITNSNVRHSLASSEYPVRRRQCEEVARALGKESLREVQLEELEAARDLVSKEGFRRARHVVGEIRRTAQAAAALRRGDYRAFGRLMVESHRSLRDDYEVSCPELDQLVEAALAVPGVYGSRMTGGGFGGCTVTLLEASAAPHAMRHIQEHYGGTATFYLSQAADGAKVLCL
Sequence of Transient receptor potential cation channel subfamily V member 1 (Homo sapiens) (Q8NER1 whole entry, looked up): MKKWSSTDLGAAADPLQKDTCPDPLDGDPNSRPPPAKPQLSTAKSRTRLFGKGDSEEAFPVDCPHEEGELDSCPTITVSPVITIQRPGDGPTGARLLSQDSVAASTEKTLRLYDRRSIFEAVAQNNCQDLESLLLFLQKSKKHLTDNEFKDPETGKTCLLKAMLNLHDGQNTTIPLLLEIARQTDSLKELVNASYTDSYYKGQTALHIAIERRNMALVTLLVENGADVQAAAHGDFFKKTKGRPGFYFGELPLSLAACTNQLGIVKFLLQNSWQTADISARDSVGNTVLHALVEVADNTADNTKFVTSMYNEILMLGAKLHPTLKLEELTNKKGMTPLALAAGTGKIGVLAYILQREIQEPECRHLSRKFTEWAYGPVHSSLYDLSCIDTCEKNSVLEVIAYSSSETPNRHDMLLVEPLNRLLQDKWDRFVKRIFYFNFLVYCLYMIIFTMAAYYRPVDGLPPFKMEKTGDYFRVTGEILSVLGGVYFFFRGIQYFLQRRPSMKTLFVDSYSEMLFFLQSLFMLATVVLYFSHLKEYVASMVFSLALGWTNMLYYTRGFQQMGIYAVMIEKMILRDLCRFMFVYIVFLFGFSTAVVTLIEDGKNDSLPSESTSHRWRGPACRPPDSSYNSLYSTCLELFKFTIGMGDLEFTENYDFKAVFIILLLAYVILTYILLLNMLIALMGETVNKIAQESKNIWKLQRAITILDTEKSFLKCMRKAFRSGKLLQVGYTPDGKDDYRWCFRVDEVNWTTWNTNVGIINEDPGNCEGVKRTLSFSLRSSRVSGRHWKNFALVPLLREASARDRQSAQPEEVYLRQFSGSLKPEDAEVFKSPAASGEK
Sequence of Methanococcus maripaludis chaperonin (MmCpn) (Q6LX38 1-543): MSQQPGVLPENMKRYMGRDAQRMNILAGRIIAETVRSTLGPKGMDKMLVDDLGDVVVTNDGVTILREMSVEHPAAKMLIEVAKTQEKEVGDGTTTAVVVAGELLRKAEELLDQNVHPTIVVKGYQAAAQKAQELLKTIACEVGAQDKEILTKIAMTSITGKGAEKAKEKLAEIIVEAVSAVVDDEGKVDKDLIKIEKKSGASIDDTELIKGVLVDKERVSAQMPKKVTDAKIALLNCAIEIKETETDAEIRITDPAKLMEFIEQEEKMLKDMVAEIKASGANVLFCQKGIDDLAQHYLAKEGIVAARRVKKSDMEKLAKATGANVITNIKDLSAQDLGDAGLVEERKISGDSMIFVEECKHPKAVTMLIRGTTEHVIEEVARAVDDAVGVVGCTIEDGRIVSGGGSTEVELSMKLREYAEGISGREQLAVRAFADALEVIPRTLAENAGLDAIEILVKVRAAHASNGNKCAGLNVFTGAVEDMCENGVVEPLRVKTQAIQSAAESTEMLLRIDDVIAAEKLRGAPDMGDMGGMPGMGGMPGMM
Sequence of Peptidyl-prolyl cis-trans isomerase NIMA-interacting 1 (Homo sapiens) (Q13526 whole entry, looked up): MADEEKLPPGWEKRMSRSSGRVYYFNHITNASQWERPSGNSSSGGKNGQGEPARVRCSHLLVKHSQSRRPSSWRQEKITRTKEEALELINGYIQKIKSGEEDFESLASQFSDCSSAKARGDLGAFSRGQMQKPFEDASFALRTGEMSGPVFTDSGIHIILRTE
Sequence of ATPase family AAA domain-containing protein 5 (Homo sapiens) (Q96QE3 whole entry, looked up, the tested form may be a part): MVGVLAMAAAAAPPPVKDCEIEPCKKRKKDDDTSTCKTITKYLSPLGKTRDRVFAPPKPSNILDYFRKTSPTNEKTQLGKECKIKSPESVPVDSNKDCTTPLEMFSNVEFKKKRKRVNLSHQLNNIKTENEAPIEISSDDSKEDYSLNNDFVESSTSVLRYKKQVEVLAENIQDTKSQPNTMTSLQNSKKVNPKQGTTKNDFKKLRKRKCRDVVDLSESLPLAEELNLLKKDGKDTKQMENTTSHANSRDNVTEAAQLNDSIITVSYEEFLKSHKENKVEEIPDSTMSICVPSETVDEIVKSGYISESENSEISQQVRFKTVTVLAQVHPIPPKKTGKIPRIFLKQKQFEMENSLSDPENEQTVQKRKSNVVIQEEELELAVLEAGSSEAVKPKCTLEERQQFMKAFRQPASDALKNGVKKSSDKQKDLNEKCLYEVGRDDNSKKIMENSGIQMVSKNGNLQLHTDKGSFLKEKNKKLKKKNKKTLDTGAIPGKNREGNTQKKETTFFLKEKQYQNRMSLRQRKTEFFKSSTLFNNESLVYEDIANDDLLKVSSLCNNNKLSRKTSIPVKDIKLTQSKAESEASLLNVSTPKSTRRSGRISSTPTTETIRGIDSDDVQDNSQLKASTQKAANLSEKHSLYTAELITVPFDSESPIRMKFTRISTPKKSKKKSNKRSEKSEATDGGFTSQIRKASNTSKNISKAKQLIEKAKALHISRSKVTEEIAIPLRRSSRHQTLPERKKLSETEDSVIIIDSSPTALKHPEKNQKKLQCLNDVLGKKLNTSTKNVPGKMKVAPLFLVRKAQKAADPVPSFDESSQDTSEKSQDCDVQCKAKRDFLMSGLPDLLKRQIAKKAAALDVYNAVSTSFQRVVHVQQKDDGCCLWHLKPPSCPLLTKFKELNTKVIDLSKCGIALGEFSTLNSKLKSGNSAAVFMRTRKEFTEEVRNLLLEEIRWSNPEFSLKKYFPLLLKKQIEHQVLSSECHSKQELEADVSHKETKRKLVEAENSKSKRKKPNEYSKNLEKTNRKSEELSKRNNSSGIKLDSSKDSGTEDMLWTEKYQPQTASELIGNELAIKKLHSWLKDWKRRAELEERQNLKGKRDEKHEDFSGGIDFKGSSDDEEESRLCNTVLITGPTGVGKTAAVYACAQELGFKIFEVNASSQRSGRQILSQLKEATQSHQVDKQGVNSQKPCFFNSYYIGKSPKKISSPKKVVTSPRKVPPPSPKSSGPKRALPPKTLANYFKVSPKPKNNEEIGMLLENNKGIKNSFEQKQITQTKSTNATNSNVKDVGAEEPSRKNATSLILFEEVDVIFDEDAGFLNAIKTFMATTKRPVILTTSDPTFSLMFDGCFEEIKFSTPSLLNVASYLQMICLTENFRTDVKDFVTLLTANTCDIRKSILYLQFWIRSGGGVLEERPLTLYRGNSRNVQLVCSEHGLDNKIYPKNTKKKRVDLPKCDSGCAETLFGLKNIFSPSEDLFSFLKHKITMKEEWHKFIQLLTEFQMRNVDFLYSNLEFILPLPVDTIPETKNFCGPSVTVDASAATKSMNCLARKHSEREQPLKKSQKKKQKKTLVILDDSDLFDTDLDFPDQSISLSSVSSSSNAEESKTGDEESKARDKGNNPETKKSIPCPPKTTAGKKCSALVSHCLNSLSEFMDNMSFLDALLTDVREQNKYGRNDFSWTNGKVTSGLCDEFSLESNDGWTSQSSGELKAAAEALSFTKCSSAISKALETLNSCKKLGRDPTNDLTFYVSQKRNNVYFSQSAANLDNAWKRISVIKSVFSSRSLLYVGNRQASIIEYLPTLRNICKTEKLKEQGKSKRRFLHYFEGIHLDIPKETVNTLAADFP

On to `COc1cccc(-c2cc(=O)c3ccccc3o2)c1N`, for which the Potency result in test [1], in test [3], in test [4] and in test [10] was “inactive” each time. The compound was classed as inactive in [2], in [5], in [6], in test [7], in [8] and in [9]. The call in test [12], in test [13], in test [14], in [15], in test [16] and in test [17] was inactive. The compound was called inactive in test [18]. For the same compound, in test [11], the Potency was 2.91 µM (active). The viability change in test [12] was -8.39%.
Take `Clc1ccc(Cn2c(CN3CCCC3)nc3ccccc32)cc1`: the compound was classed as inactive in test [19], in test [2], in test [5], in test [6], in test [7] and in test [8]. Also, the result in [9], in test [20], in test [12], in test [13], in test [14] and in test [15] was inactive. The result in test [16], in test [17] and in test [18] was inactive. Besides, the Potency result in test [1], in test [3], in test [10] and in test [11] was “inactive” in each case. The viability change in [12] was 1.98%.
For the compound `CC(C)(C)c1ccc(C(O)CCCN2CCC(C(O)(c3ccccc3)c3ccccc3)CC2)cc1` (centres undefined), the compound was classed as inactive in test [19], in test [5], in test [6], in test [7], in test [8] and in test [9]. Further, the result in test [12], in test [13], in [14], in test [15], in test [16] and in [17] was inactive. In addition, the call in [18] was inactive. The Potency result in test [1] and in test [11] was “inactive” each time. In [12], the viability change is -16.1%.
As for `CCN(CC)CCOC(=O)c1ccc(N)cc1`, the result in test [19], in [2], in test [5], in test [6], in [7] and in test [8] was inactive. In addition, the result in test [9], in test [20], in test [12], in [13], in [14] and in test [15] was inactive. The call in [16], in test [17] and in [18] was inactive. In addition, the Potency result in test [1], in test [3], in test [4], in [10] and in test [11] was “inactive” in each case. The viability change in test [12] was found to be 0.523%.
For `COC(=O)[C@@H]1[C@H]2C[C@H]3c4[nH]c5ccccc5c4CCN3C[C@@H]2CC[C@@H]1O`, the compound was called inactive in test [19], in test [5], in test [6], in [7], in [8] and in test [9]. For the same compound, the outcome in test [20], in test [12], in test [13], in test [14], in [15] and in test [16] was inactive. Moreover, the call in test [17] and in test [18] was inactive. In addition, the Potency result in test [1], in [3], in test [4] and in test [11] was “inactive” each time. The Potency in [10] is 17.8 µM (active). In addition, the viability change in test [12] turned out to be 2.98%.
With `CC(=O)CCCCn1c(=O)c2c(ncn2C)n(C)c1=O`, the compound was classed as inactive in [19], in test [5], in test [6], in test [7], in test [8] and in test [9]. Also, the outcome in [12], in test [13], in test [14], in test [15], in test [16] and in [17] was inactive. Further, the compound was classed as inactive in [18]. For the same compound, the Potency entry in [1], in test [3], in test [4], in [10] and in test [11] was “inactive” in each case. In addition, the viability change in test [12] was -8.24%.
With `CCN(CC)CCNC(=O)c1ccc(N)cc1`, the compound was called inactive in test [19], in test [5], in test [7], in test [8], in [9] and in test [20]. Moreover, the outcome in test [12], in test [13], in test [14], in test [15], in test [17] and in test [18] was inactive. In addition, the Potency entry in test [1], in test [3], in test [4], in test [10] and in [11] was “inactive” each time. Moreover, the viability change in test [12] is -14%.
Consider `CCCNC(=O)NS(=O)(=O)c1ccc(Cl)cc1`, for which the compound was classed as inactive in test [19], in test [2], in [5], in [6], in [7] and in test [8]. Moreover, the result in [9], in test [20], in [12], in [13], in test [14] and in test [15] was inactive. Further, the outcome in [16], in test [17] and in test [18] was inactive. For the same compound, the Potency entry in [1], in test [3], in test [4], in test [10] and in test [11] was “inactive” each time. Also, the viability change in test [12] was -0.767%.

These data come from PubChem BioAssay (NCATS).
